# An excerpt weighted towards active compounds, which were near 2.4% of everything screened.
# POLB inh = DNA polymerase beta (human) inhibition; P06746; Pol beta primer extension/strand displacement, fluorescence kinetic; Potency, µM (highest dose often 114 µM), inactives show top-dose activity change, negative = inhibition, usual class: inhibitors; 340,000 tested, 1.3% active; AID 485314; note: potency is the fitted concentration of half-maximal effect; % is set by controls: 0 for no effect and ±100 for the full control effect
#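 Enzyme-only controls used 10 nM Pol beta; buffer lacking enzyme served as negative control. Compound preincubated 15 min, then 50 nM substrate added; 0 and 10 min reads at room temperature.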
# Pol kappa inh-1 = DNA polymerase kappa (human) inhibition; Q9UBT6; purified Pol kappa, fluorescent DNA synthesis assay, 10 min; Potency, µM (top dose mostly 107 µM), for the others: at the top dose activity, negative = inhibition, hits mostly inhibitors; 400,000 tested, 0.53% active; AID 588579; note: potency is the fitted concentration of half-maximal effect; % is set by controls: 0 for no effect and ±100 for the full control effect
#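 Enzyme at 10 nM met test compounds for 15 min at room temperature. Substrate addition (50 nM final) began the reaction, which was monitored by fluorescence at 0 and 10 min.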
# TDP1 block = blocks human tyrosyl-DNA phosphodiesterase 1. Q9NUW8. Potency, µM (series often up to 130 µM), for the others: at the highest dose activity change, negative = inhibition, hits mostly inhibitors. recombinant TDP1, AlphaScreen DNA substrate cleavage. 350,000 tested, 0.28% active; note: potency is the fitted concentration of half-maximal effect; % is set by controls: 0 for no effect and ±100 for the full control effect; nearly all actives have a fitted effect of over 40% in size
#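 E. coli-derived human Tdp1, 1 nM final. Cpd preinc 15 min RT; substrate 15 nM final, 5 min RT; AS bead mix 10 ug/ml final, 10 min RT. Signal loss = tyrosine-FITC cleavage. No-enzyme wells = max signal.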
# Pol eta inh-1 = inhibitors of human DNA polymerase eta | recombinant Pol eta, fluorescent DNA replication assay | Potency, µM (doses to about 114 µM), without a hit: at the highest dose activity change, negative = inhibition, most hits filed as inhibitors | 390,000 tested, 1.2% active | AID 588591; note: potency is the fitted concentration of half-maximal effect; % is set by controls: 0 for no effect and ±100 for the full control effect
#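 Pol eta at 10 nM preincubated with compounds 15 min at room temperature; reaction started with fluorescent substrate (50 nM final) and read kinetically at 0 and 10 min.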
# FEN1 inhibitor = inhibitors of human flap endonuclease 1 | P39748 | Recombinant FEN1 flap cleavage, fluorescence, 15 min | Potency, µM (titrated, usually from 114 µM), for inactives: at the highest dose activity change, negative = inhibition, usual class: inhibitors | 390,000 tested, 0.35% active; note: potency is the fitted concentration of half-maximal effect; % is set by controls: 0 for no effect and ±100 for the full control effect; nearly all actives have a fitted effect of over 65% in size
#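 Nuclease activity of 10 nM FEN1 was measured after 15 min of room-temperature exposure to titrated compounds, by adding 50 nM flap substrate and reading plates at 0 and 15 min.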
# Pol iota inh = DNA polymerase iota (human) inhibition; Q9UNA4; AID 588590; Pol iota fluorescent replication assay, 10 min; 390,000 tested, 1% active; Potency, µM (series often up to 115 µM), inactives show top-dose activity, negative = inhibition, usual class: inhibitors; note: potency is the fitted concentration of half-maximal effect
# Target sequence (Q9UNA4 whole entry, looked up): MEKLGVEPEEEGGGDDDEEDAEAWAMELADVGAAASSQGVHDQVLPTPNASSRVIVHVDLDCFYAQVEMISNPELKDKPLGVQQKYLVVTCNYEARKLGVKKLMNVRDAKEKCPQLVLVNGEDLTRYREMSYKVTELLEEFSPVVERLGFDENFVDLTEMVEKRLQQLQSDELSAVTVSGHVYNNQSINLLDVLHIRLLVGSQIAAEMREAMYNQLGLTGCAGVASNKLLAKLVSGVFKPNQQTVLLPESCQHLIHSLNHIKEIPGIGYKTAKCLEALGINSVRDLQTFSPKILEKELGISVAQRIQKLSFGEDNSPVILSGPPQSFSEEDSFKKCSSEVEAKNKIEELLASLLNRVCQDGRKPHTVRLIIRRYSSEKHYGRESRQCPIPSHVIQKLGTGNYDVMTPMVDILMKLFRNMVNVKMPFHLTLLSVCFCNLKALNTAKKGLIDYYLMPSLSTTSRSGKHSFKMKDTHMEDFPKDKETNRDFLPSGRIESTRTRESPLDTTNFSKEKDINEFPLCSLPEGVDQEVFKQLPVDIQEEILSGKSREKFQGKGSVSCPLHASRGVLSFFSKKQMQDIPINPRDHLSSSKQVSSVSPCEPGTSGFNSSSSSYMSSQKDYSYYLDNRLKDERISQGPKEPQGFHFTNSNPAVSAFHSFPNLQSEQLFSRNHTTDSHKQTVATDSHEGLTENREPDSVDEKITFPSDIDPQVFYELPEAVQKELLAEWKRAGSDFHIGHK
#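 Pol iota at 10 nM preincubated 15 min with compounds at room temperature; reaction started with fluorescent substrate, 50 nM final. Fluorescence read kinetically at 0 and 10 min; buffer-only wells as negative control.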
# GALK inh confirm = galactokinase (human) inhibition, confirmation. purified GALK, Kinase-Glo ATP depletion luminescence. Potency, µM (titrated, usually from 115 µM), inactives show at the highest dose activity, negative = inhibition, hits mostly inhibitors. 150 tested, 70% active. AID 2015. shares compounds with Pol eta inh-1
# Redox cycling = generates H2O2 by redox cycling, flagging GALK artifacts; shares compounds with Pol eta inh-1; Phenol red-HRP H2O2 redox cycling, absorbance 600 nm; Potency, µM (highest dose often 115 µM), inactives show at the highest dose activity change, negative = H2O2 signal, hits mostly inhibitors; 150 tested, 40% active; AID 2035
# HEK293 viability = HEK-293 cytotoxicity, GALK inhibitor secondary | shares compounds with Pol eta inh-1 | HEK-293 viability, ATP luminescence (CellTiter-Glo), 24/48 h | Potency, µM (titrated, usually from 46.1 µM), for the others: top-dose activity change, negative = cytotoxicity, actives largely listed as inhibitors | 170 tested, 10% active | AID 2547; note: potency is the fitted concentration of half-maximal effect; % is set by controls: 0 for no effect and ±100 for the full control effect
# Pol kappa inh-2 = confirmation of human DNA polymerase kappa inhibitors; shares compounds with Pol eta inh-1; purified Pol-kappa, fluorescent strand-displacement substrate; Potency, µM, hits mostly inhibitors; 920 tested, 76% active; AID 720501; note: potency is the fitted concentration of half-maximal effect
# Pol eta inh-2 = confirmation of human DNA polymerase eta inhibitors | AID 720502 | Potency, µM, most hits filed as inhibitors | shares compounds with Pol eta inh-1 | 2,600 tested, 64% active | Pol eta primer extension, TAMRA/BHQ fluorescence, 10 min; note: potency is the fitted concentration of half-maximal effect
# * marks the source's active call; other numbers are inactive results; ? = inconclusive; . = no result shown; [ ] = dose if it differs, or a comment. Calls come from the whole dose curve; as a rule, active = well fitted curve in the direction sought with a large enough effect; inconclusive = small, poorly fitted or top-dose-only effect, or another doubt; inactive = no such curve, though single readings can be large; an effect the other way counts as inactive or inconclusive.
SMILES,POLB inh,Pol kappa inh-1,TDP1 block,Pol eta inh-1,FEN1 inhibitor,Pol iota inh,Pol eta inh-2,others
COc1c(O)cc2c(c1O)C1OC(CO)C(O)C(O)C1OC2=O (stereo not given),.,-1%,.,-16%,-4%,18%,.,
O=C(OCC#CCSc1nnc(-c2cccc3ccccc23)o1)c1ccccc1,.,.,-6%,.,.,.,.,
Nc1ccc(C=O)cc1,.,9%,.,.,2%,-6%,.,
O=C(CN1C(=O)c2ccccc2S1(=O)=O)Nc1ncc(Cl)cc1Cl,.,?,-15%,22µM*,-10%,?,30*,
CCn1c(SCC(=O)c2ccc(O)c(O)c2)nnc1-c1ccc(C)cc1,-46%,28µM*,-4%,10µM*,-5%,-51%,60*,Pol kappa inh-2=?
O=C1[C@H](Cc2ccccc2)NC/C=C\C[C@H](c2ccco2)N1Cc1ccccc1,.,-8%,.,.,-21%,0%,.,
O=[N+]([O-])c1ccccc1S(=O)(=O)Nc1ccc(S(=O)(=O)Nc2nccs2)cc1,1%,3%,.,0%,0%,?,.,
CS(=O)(=O)C1=NSC2=NC(=O)/C(=C\c3cccn3-c3ccccc3Cl)C(=N)N21,35µM*,?,2%,40µM*,?,?,?,
Cc1cc(=O)oc2cc(OCC(=O)NCCc3ccccc3)ccc12,1%,-13%,.,11%,2%,24%,.,
O=C1NC(=S)NC1=Cc1ccco1,.,?,.,13µM*,45µM*,?,76*,Pol kappa inh-2=34*
O=C(COC(=O)c1ccc(S(=O)(=O)NCc2ccco2)cc1)NCc1ccccc1,.,?,-15%,-14%,0%,?,.,
Cc1ccnc2c1ccc1ccccc12,41%,-22%[60.1 µM],.,1%,-2%,10%,.,
O=C(NCCN1CCCC1)c1ccc(Cl)cc1Cl,-21%,-8%,2%,-4%,5%,96%,.,
O=C(O)c1cc(S(=O)(=O)N2CCN(S(=O)(=O)c3ccc4ccccc4c3)CC2)ccc1Br,.,-36%,35µM*,18µM*,-10%,?,48*,Pol kappa inh-2=17*
CC(=O)c1ccc(NC(=O)c2nc(-c3ccccc3)n(-c3ccc(C)cc3)n2)cc1,-1%,0%,9%,-14%,-8%,7%,.,
Cc1cc2c(cc1Cl)N(C(=O)Nc1ccc(Oc3cccnc3C)nc1)CC2,.,-8%[60.1 µM],.,.,-1%[57.1 µM],.,.,
COc1ccccc1C(=O)N/C(=C/c1ccco1)C(=O)Nc1cccc(C(=O)O)c1,?,45µM*,0%,20µM*,?,?,76*,Pol kappa inh-2=34*
O=c1c2ccccc2nc2c3ccccc3c(NCc3cccnc3)nn12,8%,-12%,6%,1%,17%,-10%,.,
S=c1[nH]nc(-c2ccco2)n1/N=C/C=C/c1ccco1,35µM*,79µM*,-5%,28µM*,-30%,11µM*,85*,
O=C1ON=C(c2ccccc2)/C1=C/c1ccc(O)c(O)c1,-17%,12%,.,22µM*,?,?,60*,GALK inh confirm=?;Redox cycling=-16%;HEK293 viability=-3%
O=S(=O)(Nc1nc(-c2ccco2)c(-c2ccco2)s1)c1ccc(F)cc1F,.,.,.,28µM*,.,.,?,Pol kappa inh-2=?
Cc1cc(NC(=O)c2cc(S(=O)(=O)N3CCCCC3)ccc2C)no1,.,?,-15%,22µM*,7%,?,?,
O=C(CCc1nc2ccccc2c(=O)[nH]1)N1CCN(c2ccccc2Cl)CC1,.,9%,-1%,-5%,-15%,13%,.,
S=c1[nH]nc(-c2n[nH]c3c2CCC3)n1/N=C/C=C/c1ccco1,40µM*,79µM*,.,25µM*,-26%,?,30*,
COc1ccc(/C=C2\SC(=Nc3ccccc3)NC2=O)cc1,0%,.,0%,.,.,.,.,
SMILES,POLB inh,Pol kappa inh-1,TDP1 block,Pol eta inh-1,FEN1 inhibitor,Pol iota inh,Pol eta inh-2,others
O=C(/C=C/c1ccco1)Nc1ccccc1C(=O)Nc1cccc(C(=O)O)c1,-50%,?,.,18µM*,-32%,20µM*,30*,Pol kappa inh-2=24*
CC(=O)c1ccc(OCC(=O)N2CCN(S(=O)(=O)c3ccc(Br)s3)CC2)cc1,.,-9%,0%,-9%,-3%,-13%,.,
Nc1ccc(S(=O)(=O)c2cc(O)c3ccccc3c2O)cc1,.,-16%,.,40µM*,?,?,?,Pol kappa inh-2=84*
CN(C)c1ncc2nc(-c3cc(F)cc(F)c3)c(=O)n(Cc3ccc(F)cc3)c2n1,.,6%[60.1 µM],.,.,.,.,.,
O=C(O)COc1ccc2ccccc2c1,.,9%[60.1 µM],10%,.,.,.,.,
Cc1ccc(-n2[nH]c(C)c(/C=N/Nc3ccc([N+](=O)[O-])cc3[N+](=O)[O-])c2=O)cc1C,-9%,-21%,10%,20µM*,-10%,?,?,
